The values that follow come from PMC4336329 (PLoS ONE, 2015).

In all, about 310,000 compounds went through this assay and about 14,000 (4.5%) showed an effect of 50% or more. Effects have a minus sign here. Only a selection was taken, and strong results are over-represented in it overall.
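Also: peak tail current of the secondary pulse compared with the same well before compound.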

The target of this assay is human ether-à-go-go-related gene (hERG) potassium channel (human, UniProt Q12809). Nature of the assay: primary screen, population patch clamp on CHO cells stably expressing hERG; higher = less effect of the substance.
Chain of human ether-à-go-go-related gene (hERG) potassium channel (Q12809 whole entry, looked up): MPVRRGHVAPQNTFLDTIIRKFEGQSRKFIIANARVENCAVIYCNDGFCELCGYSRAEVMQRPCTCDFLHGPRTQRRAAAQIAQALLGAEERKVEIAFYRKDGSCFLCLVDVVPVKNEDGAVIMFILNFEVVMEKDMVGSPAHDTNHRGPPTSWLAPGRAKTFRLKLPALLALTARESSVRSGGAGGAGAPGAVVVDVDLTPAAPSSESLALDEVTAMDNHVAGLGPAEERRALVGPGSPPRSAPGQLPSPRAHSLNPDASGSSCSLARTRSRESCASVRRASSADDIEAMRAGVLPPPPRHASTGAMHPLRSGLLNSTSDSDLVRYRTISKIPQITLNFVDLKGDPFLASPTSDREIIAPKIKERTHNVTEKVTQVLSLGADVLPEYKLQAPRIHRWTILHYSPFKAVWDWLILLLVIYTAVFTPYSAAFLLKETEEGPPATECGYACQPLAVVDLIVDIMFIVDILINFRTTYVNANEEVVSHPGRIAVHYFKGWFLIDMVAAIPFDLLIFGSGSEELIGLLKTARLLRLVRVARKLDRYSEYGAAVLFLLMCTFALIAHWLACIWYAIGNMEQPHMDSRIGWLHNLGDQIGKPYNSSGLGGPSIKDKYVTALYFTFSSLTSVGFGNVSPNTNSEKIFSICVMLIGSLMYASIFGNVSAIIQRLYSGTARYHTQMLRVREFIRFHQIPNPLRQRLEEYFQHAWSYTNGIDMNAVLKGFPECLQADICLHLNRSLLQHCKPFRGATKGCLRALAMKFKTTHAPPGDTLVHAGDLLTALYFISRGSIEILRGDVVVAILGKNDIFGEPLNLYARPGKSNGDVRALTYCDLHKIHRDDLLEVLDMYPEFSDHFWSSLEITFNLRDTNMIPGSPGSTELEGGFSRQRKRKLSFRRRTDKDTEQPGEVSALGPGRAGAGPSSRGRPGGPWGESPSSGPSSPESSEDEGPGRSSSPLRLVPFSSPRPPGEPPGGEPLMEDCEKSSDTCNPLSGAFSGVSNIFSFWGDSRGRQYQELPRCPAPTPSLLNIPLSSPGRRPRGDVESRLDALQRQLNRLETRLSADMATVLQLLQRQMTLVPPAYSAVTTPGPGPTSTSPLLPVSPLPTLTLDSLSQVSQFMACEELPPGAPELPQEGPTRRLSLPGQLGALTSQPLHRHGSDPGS
With `O=C(Nc1ccc(OC(F)F)cc1)c1cc(S(=O)(=O)N2CCOCC2)ccc1F`, the “hERG current change (%, negative = inhibition) at 10uM” value is -31.3%.

Turning to `CCC(C(=O)NC1CCCCC1)n1c2ccccc2c2nc(=O)cc(C)n21` (stereo not drawn), the “hERG current change (%, negative = inhibition) at 10uM” value is recorded as 10.4%. For the molecule `COC(=O)C(NC(=O)c1ccccc1)=C(C)C`, the “hERG current change (%, negative = inhibition) at 10uM” value is on record as 0.816%. For `Nc1nnnn1/N=C/c1cccs1`, the “hERG current change (%, negative = inhibition) at 10uM” value is 3.28%. Next, `Cn1c(O)c(C=NCCN2CCNCC2)c(=O)[nH]c1=O`: 13.6%; `COc1ccccc1N1CCN(C(=O)c2cc3c(=O)n4cccc(C)c4nc3s2)CC1`: -11.2%.

As for `COc1ccccc1C(=O)NC(=O)COc1cc(Cl)ccc1Cl`, the “hERG current change (%, negative = inhibition) at 10uM” value was 0.882%. As for `CCOC(=O)c1sc(NC(=O)c2cc(S(=O)(=O)N3CCOCC3)ccc2C)nc1C`, the “hERG current change (%, negative = inhibition) at 10uM” value is on record as -60.9%. `N#C/C(=N\Nc1ccccc1[N+](=O)[O-])C(=N)N1CCCCC1`: the “hERG current change (%, negative = inhibition) at 10uM” value is given as 33.8%. Next, `O=C(CNC(=O)c1cccc(Br)c1)NCCc1nc2ccccc2[nH]1`: 5.59%. In the case of `OCC(CO)(CO)n1cnnn1`, the “hERG current change (%, negative = inhibition) at 10uM” value is reported as 12.3%. As for `COc1ccc(CN=C2NC(=O)CC(C(=O)Nc3cc(C)cc(C)c3)S2)cc1` (stereo not drawn), the “hERG current change (%, negative = inhibition) at 10uM” value came out at -18.4%. With `C=C(c1ccccc1)P(=O)(O)O` the figure was 17.8%; with `CCOC(=O)N1CCC(N2Cc3cccc(C(=O)NCc4ccc5c(c4)OCO5)c3C2=O)CC1`, -19.5%. Next, `COc1cccc(-n2c(C)nn(CCOc3ccccc3)c2=O)c1`: 8.58%; `CCCCCN1C=CC(=C2C(=O)c3ccccc3C2=O)C=C1`: -61%.

For `CCOc1ccc(S(=O)(=O)N2CCN(CN3C(=O)CC4(CCCC4)C3=O)CC2)cc1`, the “hERG current change (%, negative = inhibition) at 10uM” value is on record as -8.79%. Next, `c1ccc2c(c1)Sc1ccccc1N2CC1CN2CCC1CC2` (stereo not drawn): -53.1%; `O=C(CSc1nc2ccc(Cl)cc2[nH]1)N1CCN(C(=O)c2ccco2)CC1`: -56.1%; `O=C(CS(=O)(=O)Cc1ccccc1)Nc1ccccc1Cl`: 1.09%.

Take `COc1ccc(Cn2nnnc2CN2CCN(c3ccc(OC)cc3)CC2)cc1`: the “hERG current change (%, negative = inhibition) at 10uM” value came out at -3.66%.

Take `CC(C)c1cccc(OCCN2CCCC2)c1`: the “hERG current change (%, negative = inhibition) at 10uM” value worked out at 5.18%. With `COc1ccc(C)cc1NC(=O)CN1CCN(c2ccc(F)cc2)CC1` the figure was -50.4%. With `O=C1NCCCC1C(=O)N/N=C/c1ccccc1` (stereo not drawn) the figure was -4.35%; with `Cc1nc(N=C(N)N)nc2c(C)cccc12`, 25.2%; with `COc1ccc(C(=O)Nc2ncc(C)s2)cc1S(=O)(=O)N1CCOCC1`, -56.2%. Next, `CN(C)CCn1c(=S)[nH]c2ccc(Cl)cc2c1=O`: -21.7%; `CC(C)(C)NCc1cc(Cl)ccc1OCc1cccs1.Cl`: -32.5%. `Nc1nc(CN2CCN(c3ccccc3F)CC2)nc(N2CCCc3ccccc32)n1`: the “hERG current change (%, negative = inhibition) at 10uM” value came out at -11.7%. Next, `Cc1cc(=O)[nH]c(SCC(=O)Nc2ccc(S(=O)(=O)N3CCCCC3)cc2)n1`: -6.37%; `COc1ccc(CCC(=O)NCc2cn3ccc(C)cc3n2)cc1`: -52%. With `CS(=O)(=O)c1cccc(-c2nnc(NC(=O)CCS(=O)(=O)c3ccccc3)o2)c1` the figure was 3.82%; with `Cc1ccc2oc(=O)cc(CN3CCOCC3)c2c1`, -8.53%.

Take `COc1ccccc1N1C(=O)NC(=O)C(CCc2ccncc2)(CCc2ccncc2)C1=O`: the “hERG current change (%, negative = inhibition) at 10uM” value is -46.6%. For `O=C(Nc1c(C(=O)N2CCN(c3ccccn3)CC2)oc2ccccc12)c1ccc([N+](=O)[O-])cc1`, the “hERG current change (%, negative = inhibition) at 10uM” value is reported as -51%.

Turning to `Cc1cc(C(=O)N2CCC(CO)(Cc3cccc(C(F)(F)F)c3)CC2)n[nH]1`, the “hERG current change (%, negative = inhibition) at 10uM” value is -49.4%. With `C=CCN1C(=Nc2cccnc2)SCC1(O)c1ccc(C)cc1` (stereo not drawn) the figure was 4.64%. In the case of `O=C(CN1C(=O)c2ccccc2C1=O)NN1C(=O)c2ccccc2C1=O`, the “hERG current change (%, negative = inhibition) at 10uM” value is on record as 1.18%.

As for `CC1CCN(C(=O)Cn2c(=O)n(Cc3ccc4c(c3)OCO4)c(=O)c3ccccc32)CC1`, the “hERG current change (%, negative = inhibition) at 10uM” value worked out at -18.5%. Next, `CS(=O)(=O)O.OC(c1cc(C(F)(F)F)nc2c(Cl)cc(Cl)cc12)C1CCCCN1` (stereo not drawn): -23.8%; `O=C(NN=C1CCCCCCCCCCC1)c1cccnc1`: 19.8%; `Cc1cc(C)c(C(=O)COC(=O)c2nn(C)c(=O)c3ccccc23)cc1C`: -30.4%. With `CN1CCN(/N=C/c2ccc(-c3ccc([N+](=O)[O-])cc3Cl)o2)CC1` the figure was -46.2%; with `CCOC(=O)c1cnc2c(Cl)cccc2c1NCCCN1CCOCC1`, -44.7%; with `O=C(c1cccs1)N1CCN(c2ncccn2)CC1`, 0.299%. Next, `O=C(Nc1ncc(Cc2ccccc2)s1)C1COc2ccccc2O1` (stereo not drawn): -0.581%; `O=C(c1ccc(Cl)c(S(=O)(=O)N2CCCCC2)c1)N1CCN(Cc2ccccc2)CC1`: -59.1%; `CC(=O)c1ccn(S(=O)(=O)c2ccc(Cl)cc2)c1`: 6.57%. In the case of `Cl.O=C(c1cc2c(s1)CCCC2)N1CCN(Cc2ccc3c(c2)OCO3)CC1`, the “hERG current change (%, negative = inhibition) at 10uM” value is on record as -54.2%. With `Cc1cc(C)c(NC(=O)CCCN2CCOCC2)c(C)c1` the figure was 13.1%.

For `O=C(CSc1ncnc2c1nnn2Cc1ccc(F)cc1)NC1CCCCC1`, the “hERG current change (%, negative = inhibition) at 10uM” value is 11.8%. With `CC12CCC(=O)N1C(C(=O)N1CCN(c3cccc(Cl)c3)CC1)CS2` (stereo not drawn) the figure was -19.4%; with `CCCN(CC(=O)Nc1ccccc1C)C(=O)c1ccc(N2CCCC2)c([N+](=O)[O-])c1`, -41.3%. Regarding `CC(C)N(Cc1cc2ccccc2[nH]c1=O)C(=O)c1cccc([N+](=O)[O-])c1`, the “hERG current change (%, negative = inhibition) at 10uM” value is given as -13.4%. With `O=C(Cc1c(F)cccc1Cl)Nc1cc(S(=O)(=O)N2CCCCC2)ccc1N1CCOCC1` the figure was -52.2%; with `CC1(c2ccccc2)NC(=O)N(CC(=O)Nc2cc3c(cc2Br)OCCO3)C1=O` (stereo not drawn), -8.6%; with `Cc1[nH]c2ccccc2c1/C=N/Nc1ccc([N+](=O)[O-])cc1`, 3.95%.
